Measured values as given in PubChem BioAssay AID1159580 (chemical genetic matrix, 2015).
Several values for one entry are separate records, joined by “and”; a condition that tells them apart may be missing. Identical values can stand only once. Among all 5,500 compounds or so, about 2,000 (36%) were called active. Another 18% or so got no clear call; they are omitted. Rule as the data show it: active = normalized growth mostly below about 0.91 (no sharp cut-off); inconclusive = no clear call, values can overlap the other calls; inactive = mostly above about 0.92. Some of the results follow.

Assay: chemical genetic growth profiling, strain panel (AID 1159580);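 also: tested at 20 µM; growth read once vehicle control cultures reached saturation at 30 °C; 1 = growth at the plate median or of vehicle wells; lower values mean less growth of the strain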
Conditions: growth OD

Measured: normalized growth

Cc1cc(C(C)(C)C)cc(C)c1CC1=NCCN1
inactive: S. cerevisiae deletion strains, locus YJR075W, strain HOC1, stronger effect = lower value 1.02 | S. cerevisiae deletion strains, locus YKL009W, strain mrt4, stronger effect = lower value 1.03 | S. cerevisiae deletion strains, locus YKL068W, stronger effect = lower value 1 | S. cerevisiae deletion strains, locus YKL085W, strain MDH1 (second series), stronger effect = lower value 1.02 | S. cerevisiae deletion strains, locus YKL085W, strain MDH1, stronger effect = lower value 1.02 | S. cerevisiae deletion strains, locus YKL160W, strain elf1, stronger effect = lower value 1.01 | S. cerevisiae deletion strains, locus YKL190W, strain CNB1, stronger effect = lower value 1.02 | S. cerevisiae deletion strains, locus YKR001C, strain vps1, stronger effect = lower value 0.99 | S. cerevisiae deletion strains, locus YKR026C, strain gcn3, stronger effect = lower value 1.01 | S. cerevisiae deletion strains, locus YKR091W, strain srl3, stronger effect = lower value 0.996 | S. cerevisiae deletion strains, locus YLL001W, strain dnm1, stronger effect = lower value 1.03 | S. cerevisiae deletion strains, locus YLL026W, stronger effect = lower value 0.995 | S. cerevisiae deletion strains, locus YLL041C, strain sdh2, stronger effect = lower value 1 | S. cerevisiae deletion strains, locus YLR027C, strain aat2, stronger effect = lower value 1.01 | S. cerevisiae deletion strains, locus YLR039C, strain RIC1, stronger effect = lower value 0.992 | S. cerevisiae deletion strains, locus YLR058C, strain SHM2, stronger effect = lower value 1.02 | S. cerevisiae deletion strains, locus YLR102C, strain apc9, stronger effect = lower value 0.996 | S. cerevisiae deletion strains, locus YLR113W, strain HOG1, stronger effect = lower value 0.997 | S. cerevisiae deletion strains, locus YLR221C, strain rsa3, stronger effect = lower value 0.969 | S. cerevisiae deletion strains, locus YLR258W, strain gsy2, stronger effect = lower value 1 | S. cerevisiae deletion strains, locus YLR262C, strain YPT6 (second series), stronger effect = lower value 1.03 | S. cerevisiae deletion strains, locus YLR262C, strain YPT6, stronger effect = lower value 1.06 | S. cerevisiae deletion strains, locus YLR268W, strain sec22, stronger effect = lower value 0.983 | S. cerevisiae deletion strains, locus YLR320W, strain mms22, stronger effect = lower value 0.99 | S. cerevisiae deletion strains, locus YLR330W, strain CHS5, stronger effect = lower value 1.01 | S. cerevisiae deletion strains, locus YLR342W, strain FKS1 (second series), stronger effect = lower value 0.99 | S. cerevisiae deletion strains, locus YLR342W, strain FKS1, stronger effect = lower value 1 | S. cerevisiae deletion strains, locus YLR357W, strain rsc2, stronger effect = lower value 1 | S. cerevisiae deletion strains, locus YLR370C, strain arc18, stronger effect = lower value 1.01 | S. cerevisiae deletion strains, locus YLR371W, strain rom2, stronger effect = lower value 1 | S. cerevisiae deletion strains, locus YLR384C, strain iki3, stronger effect = lower value 1 | S. cerevisiae deletion strains, locus YLR418C, strain cdc73, stronger effect = lower value 0.995 | S. cerevisiae deletion strains, locus YML016C, strain PPZ1, stronger effect = lower value 1.01 | S. cerevisiae deletion strains, locus YML032C, strain rad52, stronger effect = lower value 0.994 | S. cerevisiae deletion strains, locus YML120C, strain ndi1, stronger effect = lower value 1.01 | S. cerevisiae deletion strains, locus YML124C, strain tub3, stronger effect = lower value 0.996 | S. cerevisiae deletion strains, locus YMR058W, strain fet3, stronger effect = lower value 1.01 | S. cerevisiae deletion strains, locus YMR078C, strain ctf18, stronger effect = lower value 0.991 | S. cerevisiae deletion strains, locus YMR125W, strain sto1, stronger effect = lower value 0.981 | S. cerevisiae deletion strains, locus YMR129W, stronger effect = lower value 1 | S. cerevisiae deletion strains, locus YMR205C, strain PFK2, stronger effect = lower value 1.02 | S. cerevisiae deletion strains, locus YMR223W, strain ubp8, stronger effect = lower value 1 | S. cerevisiae deletion strains, locus YMR231W, strain pep5, stronger effect = lower value 1 | S. cerevisiae deletion strains, locus YMR263W, strain SAP30, stronger effect = lower value 1.02 | S. cerevisiae deletion strains, locus YMR307W, strain GAS1, stronger effect = lower value 1.02 and 0.994 | S. cerevisiae deletion strains, locus YNL067W, strain RPL9B, stronger effect = lower value 1.02 | S. cerevisiae deletion strains, locus YNL071W, strain lat1, stronger effect = lower value 0.998 | S. cerevisiae deletion strains, locus YNL128W, strain TEP1, stronger effect = lower value 1.03 and 0.994 | S. cerevisiae deletion strains, locus YNL153C, strain GIM3, stronger effect = lower value 1 and 0.97 | S. cerevisiae deletion strains, locus YNL175C, strain NOP13, stronger effect = lower value 1.02 | S. cerevisiae deletion strains, locus YNL183C, strain NPR1, stronger effect = lower value 0.96 | S. cerevisiae deletion strains, locus YNL197C, strain WHI3, stronger effect = lower value 1.01 | S. cerevisiae deletion strains, locus YNL209W, strain ssb2, stronger effect = lower value 0.998 | S. cerevisiae deletion strains, locus YNL224C, strain SQS1, stronger effect = lower value 0.987 | S. cerevisiae deletion strains, locus YNL233W, strain BNI4, stronger effect = lower value 1.02 | S. cerevisiae deletion strains, locus YNL248C, strain rpa49, stronger effect = lower value 0.948 | S. cerevisiae deletion strains, locus YNL250W, strain rad50, stronger effect = lower value 1.01 | S. cerevisiae deletion strains, locus YNL271C, strain bni1, stronger effect = lower value 0.986 | S. cerevisiae deletion strains, locus YNL298W, strain CLA4, stronger effect = lower value 0.992 | S. cerevisiae deletion strains, locus YNL307C, strain MCK1, stronger effect = lower value 1.01 | S. cerevisiae deletion strains, locus YNL322C, strain KRE1 (second series), stronger effect = lower value 1.01 | S. cerevisiae deletion strains, locus YNL322C, strain KRE1, stronger effect = lower value 1.02 | S. cerevisiae deletion strains, locus YNR049C, strain mso1, stronger effect = lower value 0.998 | S. cerevisiae deletion strains, locus YNR052C, strain pop2, stronger effect = lower value 0.997 | S. cerevisiae deletion strains, locus YOL006C, strain TOP1, stronger effect = lower value 0.984 | S. cerevisiae deletion strains, locus YOL012C, strain htz1 1.06 | S. cerevisiae deletion strains, locus YOL147C, strain pex11, stronger effect = lower value 0.998 | S. cerevisiae deletion strains, locus YOR001W, strain rrp6, stronger effect = lower value 1.02 | S. cerevisiae deletion strains, locus YOR061W, strain CKA2, stronger effect = lower value 1.01 | S. cerevisiae deletion strains, locus YOR069W, strain VPS5, stronger effect = lower value 1.02 | S. cerevisiae deletion strains, locus YOR070C, strain gyp1, stronger effect = lower value 0.992 | S. cerevisiae deletion strains, locus YOR080W, strain dia2, stronger effect = lower value 1.01 | S. cerevisiae deletion strains, locus YOR083W, strain WHI5 (second series), stronger effect = lower value 0.992 | S. cerevisiae deletion strains, locus YOR083W, strain WHI5, stronger effect = lower value 0.99 | S. cerevisiae deletion strains, locus YOR106W, strain vam3, stronger effect = lower value 1.03 | S. cerevisiae deletion strains, locus YOR136W, strain idh2, stronger effect = lower value 0.997 | S. cerevisiae deletion strains, locus YOR144C, strain elg1, stronger effect = lower value 1 | S. cerevisiae deletion strains, locus YOR184W, strain ser1, stronger effect = lower value 1 | S. cerevisiae deletion strains, locus YOR231W, strain MKK1, stronger effect = lower value 1 | S. cerevisiae deletion strains, locus YOR265W, strain rbl2, stronger effect = lower value 1 | S. cerevisiae deletion strains, locus YOR270C, strain vph1, stronger effect = lower value 1 | S. cerevisiae deletion strains, locus YOR290C, strain snf2, stronger effect = lower value 0.975 | S. cerevisiae deletion strains, locus YOR316C, strain cot1, stronger effect = lower value 0.997 | S. cerevisiae deletion strains, locus YPL051W, strain arl3, stronger effect = lower value 1.01 | S. cerevisiae deletion strains, locus YPL055C, strain LGE1, stronger effect = lower value 1.04 | S. cerevisiae deletion strains, locus YPL078C, strain atp4, stronger effect = lower value 1.03 | S. cerevisiae deletion strains, locus YPL106C, strain sse1, stronger effect = lower value 0.996 | S. cerevisiae deletion strains, locus YPL240C, strain hsp82, stronger effect = lower value 0.991 | S. cerevisiae deletion strains, locus YPL241C, strain CIN2, stronger effect = lower value 1.01 and 1 | S. cerevisiae deletion strains, locus YPL256C, strain CLN2, stronger effect = lower value 0.949 | S. cerevisiae deletion strains, locus YPR119W, strain clb2, stronger effect = lower value 0.995 | S. cerevisiae deletion strains, locus YPR141C, strain kar3, stronger effect = lower value 1.01 | S. cerevisiae deletion strains, locus YPR163C, strain tif3, stronger effect = lower value 1 | S. cerevisiae deletion strains, locus YPR167C, strain met16, stronger effect = lower value 0.997 | S. cerevisiae deletion strains, strain wtn01, stronger effect = lower value 0.994 | S. cerevisiae strains, strain wild type, stronger effect = lower value 1.01
